Assay results published in the supplement of paper PMC10941209.

tested on: Toxoplasma gondii RH 2F1 tachyzoites (intracellular in HFF); experiment: parasite survival relative to DMSO control; higher = less antiparasitic activity, active = 20 or less; settings: 1 µM; 72 h
How it was run: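 Parasite survival was taken as the CPRG signal relative to DMSO-treated infected wells, given as a percentage. To obtain it, HFF cells (5 × 10^3 cells/well, 96-well plates) were infected for 3 h in D2 medium with 5 × 10^3 β-galactosidase-expressing Toxoplasma gondii RH-2F1 tachyzoites, then exposed to compound at 1 μM for 72 h at 37°C in 5% CO2. Absorbance at 570 nm was measured 30 min after CPRG was added to lysed cells, and 2 or more biological replicates were run.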

SMILES	parasite survival
CC(C)(C)NC(=O)[C@@H]1CN(Cc2cnc3occc3c2)CCN1C[C@@H](O)C[C@@H](Cc1ccccc1)C(=O)N[C@H]1c2ccccc2C[C@H]1O	58.1% (inactive)
O=P(O)(O)C(CCCc1cccc(Oc2ccccc2)c1)S(=O)(=O)O (stereo not given)	65.2% (inactive)
NCCCc1ccccc1C(=O)Nc1ncc([N+](=O)O)s1	47.9% (inactive)
COc1ccc(C(C)(C)C)cc1NC(=O)C(=O)c1ccc(OCCN2CCOCC2)c2ccccc12	45.8% (inactive)
O=C(O)C(Cc1c[nH]c2ccccc12)N1C(=O)c2ccccc2C1=O (stereo not given)	46.6% (inactive)
CC(=O)N1c2ccccc2NC2=C(C(=O)CC(C)(C)C2)C1c1ccc(OCc2ccccc2)cc1 (stereo not given)	46.7% (inactive)
Cc1nc2ccc(Cl)cc2c(-c2ccccc2)c1CC(=O)O	79.3% (inactive)
COc1cc(NC(=O)CN2C(=O)NC(c3ccccc3)(c3ccccc3)C2=O)cc(OC)c1	49.2% (inactive)
O=C(NC1CCCc2c1[nH]c1ccc(Cl)cc21)c1ccccn1 (stereo not given)	63.8% (inactive)
Nc1nc(=O)c(Br)c(-c2ccccc2)[nH]1	75.4% (inactive)
Cc1cc(C2CCCCC2)n(O)c(=O)c1	15.8% (active)
O=C1CCC(N2C(=O)c3ccccc3C2=O)C(=O)N1 (stereo not given)	58.1% (inactive)
O=C(/C(=C/c1ccc(Cl)cc1Cl)n1ccnc1)c1ccc(Cl)cc1	10.2% (active)
O=C(NC(=O)N1CCCc2ccccc21)c1ccc(Cl)cc1Cl	55.9% (inactive)
Clc1ccc(Cn2c(CN3CCCC3)nc3ccccc32)cc1	42.2% (inactive)
